Compound activity deposited in PubChem by several laboratories.
LGR2 antag: Drosophila LGR2 receptor signaling inhibition. HEK293 LGR2, CRE-luciferase, bursicon-stimulated, 4 h. inhibition, % at 9.99 µM. AID 720647. actives 0.35% (n = 380,000);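 active = drop in luminescence signal, shown as inhibition above about 50% in the replicate tests, limit read from the data, passing the limit was not always enough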;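 note: agonist challenge used bursicon conditioned medium at about half maximal strength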
LMP1 NFkB inh: Epstein-Barr LMP1 NF-kappaB reporter inhibition. inhibition, % at 12.5 µM. AID 504558. LMP1-induced NF-kappaB luciferase reporter cells, luminescence. actives 0.69% (n = 350,000); in the data active = inhibition above about 41%
TWEAK Fn14 block: inhibitors of TWEAK-Fn14 interaction signaling; TWEAK-stimulated Fn14 reporter cells, luciferase luminescence, 8 h; inhibition, % at 10 µM; actives 2% (n = 360,000); in the data active = inhibition above about 50%
TROY NFkB inh: TROY signaling inhibition; Q293 LMP1-TROYcd NF-kB luciferase reporter, 4 h; inhibition, % at 10 µM; actives 0.98% (n = 360,000); AID 1347056;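 active = compounds whose plate-normalised and pattern-corrected inhibition of the luciferase reporter signal at the single screening dose is 50% or more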
EWS-Fli inh: EWS/Fli transcriptional activity inhibition. A673 NR0B1-luciferase reporter, viability-normalised. inhibition, % at 12.6 µM. actives 0.67% (n = 350,000). AID 651661;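 active = mean inhibition of at least 50% after viability correction, with every replicate also passing that limit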;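 note: firefly luciferase signal divided by Alamar Blue viability fluorescence both relative to DMSO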
PAX8 inh HTS: lowers PAX8-driven luciferase in RMG-I cells. RMG-I TPO-luciferase reporter, SteadyGlo, 24 h. inhibition, % at 12.6 µM. actives 1.2% (n = 360,000);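 active = mean replicate inhibition at least 60% with every replicate also reaching 60%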;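 note: luciferase light reporting Pax8 driven TPO promoter activity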
A number is an active result; – = inactive; ? = inconclusive; · = no result shown; ! = not confirmed by another sample. Hits are enriched below; roughly 3.2% of the tested compounds scored in any of these assays.

SMILES	LGR2 antag	LMP1 NFkB inh	TWEAK Fn14 block	TROY NFkB inh	EWS-Fli inh	PAX8 inh HTS
O=S1(=O)CCC(NC(=S)NC2CCS(=O)(=O)C2)C1 (configuration not stated)	–	–	–	–	–	–
COc1cc(CN2C[C@@H]3N[C@H](C2)C3c2ccc(-c3ccccc3C)cc2)cc(OC)c1 (some centres not stated)	–	·	·	·	–	73!
CC(=O)c1ccc(NC(=O)CN2CCOCC2)cc1	–	–	110	–	–	–
O=C(C[C@H]1C[C@@H]2c3cc(NS(=O)(=O)c4ccc(F)cc4)ccc3O[C@@H]2[C@@H](CO)O1)NCC1CC1	–	·	·	·	–	–
C[C@@H]1CN([C@@H](C)CO)C(=O)Cc2cc(NS(=O)(=O)c3cn(C)cn3)ccc2O[C@H]1CN(C)Cc1ccc(C(=O)O)cc1	–	·	·	·	–	–
COc1cc(/C=C2\SC(=Nc3ccccc3)N(CCc3c[nH]c4ccccc34)C2=O)ccc1OC(C)C(=O)O (configuration not stated)	–	–	–	59	·	·
Cc1ccc(S(=O)(=O)N2C[C@H](O)COC[C@H]3O[C@@H](CC(=O)NCCN4CCCCC4)CC[C@@H]32)cc1	–	·	·	·	–	–
C[C@@H]1CN([C@@H](C)CO)C(=O)c2cccc(NC(=O)C3CC3)c2O[C@H]1CN(C)C(=O)Nc1ccc(C(F)(F)F)cc1	–	·	·	·	–	·
COc1ccc(CN(C(=O)CSc2nnc(-c3ccccc3C)o2)c2ccc(F)cc2)cc1	·	–	–	–	·	·
CN1C(=O)c2cc(NC(=O)Nc3ccc(Cl)cc3)ccc2OC[C@H]2O[C@@H](CC(=O)O)CC[C@H]21	–	·	·	·	–	–
COc1cccc2sc3cc(C#Cc4ccccn4)ccc3c(=O)c12	–	–	–	–	–	–
CC(C)c1ccc(-n2cccc2/C=C2/C(=N)N3C=CSC3=NC2=O)cc1	53.2	–	54.8	–	–	–
C[C@@H]1CCCCO[C@H](CN(C)Cc2ccccc2)[C@H](C)CN([C@@H](C)CO)C(=O)c2cc(NC(=O)Nc3ccc(C(F)(F)F)cc3)ccc2O1	–	·	·	·	–	115
Cc1c(CNCCCc2ccccc2)c(C(=O)O)c(C)n1Cc1ccccc1	–	–	–	52	–	–
C[C@H]1CN([C@@H](C)CO)C(=O)c2cc(NC(=O)CCC(F)(F)F)ccc2O[C@@H]1CN(C)S(=O)(=O)c1cccs1	–	·	·	·	–	·
CCCCN(Cc1ccccc1)c1ncnc2nc[nH]c12	·	–	–	–	·	·
CC(=O)Oc1ccc(C(=O)Nc2ccc3c(c2)OCCO3)cc1	–	–	–	–	–	–
Cc1cc(=O)oc2ccc(OC(=O)CN3C(=O)c4cccc([N+](=O)[O-])c4C3=O)cc12	·	–	–	–	–	147
O=C(C[C@@H]1C=C[C@@H](NC(=O)CN2CCOCC2)[C@H](CO)O1)NC1CCC1	–	·	·	·	–	–
COc1ccc(C#Cc2ccc([C@H]3[C@H]4CN(C(=O)Nc5ccccc5F)CC(=O)N4[C@H]3CO)cc2)cc1	–	·	·	·	–	·
C[C@H](CO)N1C[C@H](C)[C@H](CN(C)C(=O)Nc2cccc(F)c2)Oc2cc(/C=C/c3ccccc3)ccc2S1(=O)=O	–	·	·	·	–	–
C[C@@H]1CN([C@H](C)CO)C(=O)c2cc(NC(=O)CCCCCC(=O)Nc3ccccc3N)ccc2O[C@@H]1CN(C)Cc1ccc(C(F)(F)F)cc1	–	·	·	·	·	94.6
COc1ccc(C(=O)Nc2nnc(-c3cccs3)s2)cc1	?	–	55	–	·	·
COc1ccc(NC(=O)Nc2cccc3c2O[C@H](CN(C)C)[C@H](C)CN([C@@H](C)CO)C3=O)cc1	–	·	·	·	–	–
CCN(C(=O)CSc1nnc(NCc2ccccc2)s1)C1CCS(=O)(=O)C1 (configuration not stated)	–	–	–	–	–	–
SMILES	LGR2 antag	LMP1 NFkB inh	TWEAK Fn14 block	TROY NFkB inh	EWS-Fli inh	PAX8 inh HTS
C[C@H](CO)N1C[C@H](C)[C@H](CN(C)C(=O)Nc2cc(F)ccc2F)Oc2cc(/C=C/c3ccccc3)ccc2S1(=O)=O	–	·	·	·	–	65
CC(=NNC(=S)N(Cc1ccccn1)Cc1ccccn1)c1cnccn1	–	81	–	–	–	–
COc1ccc2c3c(n(C)c2c1)[C@@H](CO)N(C(=O)Nc1ccccc1F)CC31CN(C(C)=O)C1	–	·	·	·	–	·
CCN(CC(=O)Nc1ccc(OC)cc1)C(=O)c1cc(S(=O)(=O)N2CCOCC2)ccc1N1CCCC1	–	–	–	–	–	69.1
Cc1nn(CC(=O)Nc2ccc3c(c2)OCO3)c(C)c1Cl	–	–	–	–	–	–
Cc1cccc(CS(=O)(=O)c2ncc(Cl)c(C(=O)Nc3c(C)cccc3C)n2)c1	–	–	90	67	·	–
CCOC(=O)COc1ccc2ccccc2c1/C=C/[N+](=O)[O-]	105	–	–	–	–	–
O=C1c2ccccc2C(=O)C12OC2c1ccc(Cl)cc1Cl (configuration not stated)	–	–	72	–	–	·
Cc1ccc(S(=O)(=O)N(C)C[C@H]2Oc3ccc(NC(=O)Nc4c(C)noc4C)cc3CC(=O)N([C@H](C)CO)C[C@@H]2C)cc1	–	·	·	·	–	–
O=C(N/N=C\c1ccc2c(c1)OCO2)c1cncc(Br)c1	–	–	58	–	–	–
O=C(Nc1ccc(Br)cc1F)c1ccc2c(c1)OCCO2	–	–	50.7	–	–	–
O=C(/C=C/c1c(F)cccc1Cl)Nc1nc2ccccc2[nH]1	·	–	–	–	–	–
COc1ccc2c3c([nH]c2c1)[C@@H](CO)N(Cc1ccccc1)CC31CN(S(C)(=O)=O)C1	–	·	·	·	–	·
C[C@@H]1CCCCO[C@@H](CN(C)C(=O)c2ccccc2)[C@@H](C)CN([C@@H](C)CO)C(=O)c2cc(N(C)C)ccc2O1	–	·	·	·	–	–
Cc1noc(C)c1NC(=O)Nc1ccc2c(c1)C(=O)N([C@@H](C)CO)C[C@@H](C)[C@@H](CN(C)C(=O)Nc1cccc3ccccc13)O2	–	·	·	·	–	·
C[C@H](CO)N1C[C@H](C)[C@H](CN(C)S(=O)(=O)c2cn(C)cn2)Oc2ccc(NC(=O)Nc3ccc(C(F)(F)F)cc3)cc2CC1=O	–	–	–	–	61.1	–
CC(C)NC(=O)Nc1ccc2c(c1)C(=O)N([C@@H](C)CO)C[C@H](C)[C@H](CN(C)S(=O)(=O)c1cccs1)OCCCC[C@@H](C)O2	–	·	·	·	–	–
COC(=O)CSc1ncnc2c1cnn2Cc1ccccc1	·	–	–	–	·	·
CCOC(=O)N1CCN(C(=O)/C(=C/c2cccc3ccccc23)NC(=O)c2ccc(OC)c(OC)c2)CC1	–	–	–	–	–	71.6
C[C@@H]1CN([C@H](C)CO)C(=O)c2cc(NS(=O)(=O)c3ccccc3)ccc2O[C@@H](C)CCCCO[C@@H]1CN(C)Cc1ccc(Cl)c(Cl)c1	–	·	·	·	–	102!
C[C@H](CO)N1C[C@H](C)[C@@H](CN(C)Cc2ccc(-c3ccccc3)cc2)Oc2ccc(NC(=O)C3CC3)cc2CC1=O	–	·	·	·	–	104
N#Cc1cccc(-c2ccc(C3[C@@H]4CN(C(=O)c5ccccn5)C[C@H]3N4)cc2)c1 (some centres not stated)	?	·	·	·	–	63.9!
CCCC(=O)Nc1ccc(C(=O)O)cc1NC(=O)CCC	·	–	103	–	·	–
CO[C@H]1CN(C)C(=O)c2cc(NC(=O)C3CC3)ccc2OC[C@H](C)N(Cc2ccncc2)C[C@@H]1C	–	·	·	·	–	–
COc1cccc(-c2sc3ccc(OC)cc3c2-c2ccc(O)cc2)c1	–	–	–	–	–	–
